# Only some compounds are listed: those with a hit (about 3.4% of all), similar ones and a draw of the others.
# PP5 primary = blocks human protein phosphatase 5 activity; P53041; purified PP5c, OMFP substrate fluorescence; inhibition, % at 6.7 µM; 0.18% of 320,000 active; AID 1987;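 active = inhibition above the campaign's mean inhibition across all tested compounds plus 3 SD, cut at about 9.5% in these data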;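 also: 0% = DMSO only and 100% = 100 µM cantharidin control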
# Target sequence (P53041 whole entry, looked up): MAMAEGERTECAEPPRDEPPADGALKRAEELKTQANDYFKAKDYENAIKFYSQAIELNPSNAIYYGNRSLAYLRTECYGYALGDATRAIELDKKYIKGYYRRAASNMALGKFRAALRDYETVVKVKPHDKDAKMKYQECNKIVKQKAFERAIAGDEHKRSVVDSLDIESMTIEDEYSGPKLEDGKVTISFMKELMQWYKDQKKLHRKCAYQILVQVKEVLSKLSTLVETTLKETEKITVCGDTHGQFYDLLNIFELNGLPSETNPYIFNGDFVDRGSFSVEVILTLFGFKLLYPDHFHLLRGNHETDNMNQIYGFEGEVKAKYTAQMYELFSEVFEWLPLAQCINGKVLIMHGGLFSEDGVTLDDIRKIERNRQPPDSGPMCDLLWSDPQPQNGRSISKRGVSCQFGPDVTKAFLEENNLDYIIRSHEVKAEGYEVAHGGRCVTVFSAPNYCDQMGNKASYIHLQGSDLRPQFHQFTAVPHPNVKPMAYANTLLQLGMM
# PAFAH1B2 inh = inhibitors of human PAFAH1B2; P68402; recombinant PAFAH1B2, FP-rhodamine activity probe, fluorescence polarization; inhibition, % at 3.39 µM; 1.2% of 340,000 active; AID 492953;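 active = inhibition above the mean of all tested compounds plus 3 SD, cut at about 24% in these data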;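 also: 0% = enzyme with DMSO and 100% = wells lacking PAFAH1B2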
# Target sequence (P68402 whole entry, looked up): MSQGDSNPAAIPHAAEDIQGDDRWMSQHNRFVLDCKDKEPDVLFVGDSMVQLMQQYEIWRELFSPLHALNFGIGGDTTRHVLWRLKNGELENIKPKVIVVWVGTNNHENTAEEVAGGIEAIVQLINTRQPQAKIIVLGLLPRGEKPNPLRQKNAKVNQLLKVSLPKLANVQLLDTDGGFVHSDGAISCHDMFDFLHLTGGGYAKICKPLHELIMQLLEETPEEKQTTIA
# PAFAH2 FP inh = inhibitors of human PAFAH2 | inhibition, % at 3.39 µM | 0.99% of 340,000 active | recombinant PAFAH2, FP-rhodamine activity probe, fluorescence polarization | Q99487;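 active = inhibition above the mean over all tested compounds plus 3 SD, cut at about 30% in these data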;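 also: inhibitors block probe labeling of enzyme so polarization drops; 0% = enzyme with DMSO and 100% = wells lacking PAFAH2 protein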
# pPAFAH inh = pPAFAH (human) enzyme inhibition | Q13093 | recombinant pPAFAH, FP-rhodamine probe fluorescence polarization | inhibition, % at 3.39 µM | 1.5% of 330,000 active | AID 463082;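 active = inhibition above the mean inhibition across the screen plus 3 SD, cut at about 25% in these data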;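 also: inhibitors block binding of the rhodamine activity-based probe so polarization drops; 0% = enzyme with DMSO and 100% = wells lacking pPAFAH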
# PP1 counter = counter-screen for PP5 inhibitors: inhibitors of human PP1-alpha | inhibition, % at 6.7 µM | purified PP1alpha, OMFP fluorescence | AID 2235 | 0.9% of 320,000 active | P62136;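 active = inhibition above the mean inhibition of all tested compounds plus 3 SD, computed separately for each screening campaign, cut at about 15% in these data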
# PAFAH1B3 inh = PAFAH1B3 (human) inhibition | recombinant PAFAH1B3, FP-rhodamine probe, fluorescence polarization | inhibition, % at 3.39 µM | 0.28% of 340,000 active | AID 492972;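 active = inhibition above the screen-wide average of all tested compounds plus 3 SD, cut at about 25% in these data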;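 also: 0% = enzyme with DMSO only and 100% = wells lacking PAFAH1B3 protein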
# PAFAH2 confirm = PAFAH2 (human) inhibition, confirmed. shares compounds with PAFAH2 FP inh. recombinant PAFAH2, FP-rhodamine activity probe, fluorescence polarization. inhibition, % at 3.39 µM. 65% of 2,300 active. AID 493030;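 active = mean inhibition over three repeats above a set limit taken from the earlier primary screen, cut at about 30% in these data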;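 also: inhibitor blocks binding of rhodamine activity probe so polarization falls; 0% = enzyme with DMSO and 100% = wells lacking PAFAH2 protein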
# * = called active by the depositor; nt = no result shown.
SMILES,PP5 primary,PAFAH1B2 inh,PAFAH2 FP inh,pPAFAH inh,PP1 counter,PAFAH1B3 inh,PAFAH2 confirm
CCOC(=O)/C=C/c1ccc2c(c1)S(=O)(=O)N(Cc1ccc(OC)cc1)[C@H]2CC(=O)OCC,4.2,1.3,-5.7,4.8,-0.1,-2.8,nt
O=c1c2ccccc2sc2ccccc12,nt,2.9,3.8,nt,nt,3.6,nt
CCc1ccc(/C=C2\Oc3c(ccc(O)c3CN3CCN(C)CC3)C2=O)cc1,1.5,6.5,57.9*,1.5,-1.8,5.5,53.1*
O=C(COc1ccccc1Cc1ccccc1)Nc1cccc(S(=O)(=O)N2CCOCC2)c1,2.2,-2.4,-8.7,4.9,-0.7,-7.3,nt
CC(NC(=O)COC(=O)C1CC1C)c1ccccc1 (stereo not drawn),nt,-3.5,33.3*,3.6,nt,11.5,30.4*
CCN1CCN(Cc2c(O)ccc3c2O/C(=C\C=C\c2ccccc2)C3=O)CC1,2.0,-0.4,36.0*,2.0,5.8,-2.8,31.8*
Cc1ccc(C)c(S(=O)(=O)/N=C2\C=C(NS(=O)(=O)c3ccccc3)C(=O)c3ccccc32)c1,2.8,6.2,16.9,17.3,0.6,24.6,nt
Cc1cc(C(=O)OCC(=O)NCc2ccccc2Cl)c(C)o1,-1.5,2.5,50.8*,1.9,1.7,0.4,50.2*
Cc1nnc(SCC2=C(C(=O)O)N3C(=O)C(NC(=O)Cc4ccccc4)C3SC2)s1 (stereo not drawn),0.4,2.1,79.4*,17.3,4.7,2.7,65.4*
CCS(=O)(=O)c1ccc(O)c(NC(=O)Nc2ccccc2)c1,1.6,3.2,44.9*,13.1,-1.1,-4.8,29.4
CCC(=O)NC(c1cccs1)c1ccc2cccnc2c1O (stereo not drawn),1.1,8.9,6.2,7.2,1.2,6.8,nt
CC(=O)c1ccc(OCC(=O)NC(=O)NC2CCCCC2)cc1,-2.0,0.6,-2.9,3.6,-3.1,12.0,nt
CC1CC1C(=O)OCC(=O)NCc1ccc(Cl)cc1Cl (stereo not drawn),2.6,4.9,62.3*,5.5,-0.3,4.3,53.2*
CCOc1ccc(Br)cc1S(=O)(=O)Nc1ccc(C(=O)OCC(=O)Nc2ccc(C#N)cc2)cc1,3.1,-14.3,36.1*,-11.8,-5.2,-40.9,29.9*
Cc1nn(-c2ccc(F)cc2)c(Cl)c1/C=N/NC(=O)c1ccc(O)cc1,1.8,4.0,16.9,4.1,3.5,15.3,nt
CCN(c1cccc(C)c1)C1C(=O)c2ccccc2N1C(C)=O (stereo not drawn),0.6,12.2,37.5*,0.1,-1.2,5.7,11.9
CCCCOC(=O)c1cc(=O)[nH]c(=O)[nH]1,3.4,1.4,2.3,0.9,-5.0,6.6,nt
CSc1ccc(Cl)c(C(=O)OCC(=O)NCC(C)C)c1,-1.2,-0.9,43.1*,3.3,-1.8,-0.2,30.0*
C[C@@H]1COC(=O)[C@@H](Cc2ccc(F)cc2)C/C=C\C[C@@H](CC(=O)N[C@H](CO)Cc2ccccc2)C(=O)N1,nt,0.8,3.5,1.3,nt,11.0,nt
O=C(COC(=O)c1ccccc1)NC1CCCC1,-7.5,8.1,73.3*,6.9,6.7,5.9,57.7*
COc1cc(/C=C2\C(=O)ON=C2c2ccccc2)cc(Cl)c1O,-3.5,0.3,32.9*,2.0,-3.2,-8.3,46.9*
CN(c1cccc(NC(=O)CCSc2ccccc2)c1)S(C)(=O)=O,0.6,7.9,8.0,8.7,-3.3,1.9,nt
Cc1cccc(NC(=O)C2C3C=CC4(O3)C2C(=O)N(CCCN2CCCC2)C4C(=O)NC2CCCC(C)C2C)c1 (stereo not drawn),-2.2,7.6,-8.2,-0.2,-5.1,6.3,nt
Cc1nn(-c2ccccc2)c(C)c1/C=C/C(=O)OCC(=O)Nc1ccc(C(N)=O)cc1,0.5,-2.9,5.9,-8.5,1.9,-3.8,nt
Cc1c(C(=O)OC2CCCC2C)[nH]c2c1C(=O)CCC2 (stereo not drawn),0.9,0.4,59.1*,4.1,-0.4,7.5,38.7*
SMILES,PP5 primary,PAFAH1B2 inh,PAFAH2 FP inh,pPAFAH inh,PP1 counter,PAFAH1B3 inh,PAFAH2 confirm
O=C(NCCc1ccccc1)C(=O)NCC1OCCN1S(=O)(=O)c1ccc(Cl)cc1 (stereo not drawn),-0.3,11.9,5.2,0.0,-3.2,4.4,nt
CN1/C(=C\C(=O)c2ccco2)C(C)(C)c2ccccc21,-0.3,-47.3,-76.4,-8.6,-2.7,-48.1,nt
CC(=O)c1cccc(NC(=O)N[C@@H](CC(C)C)C(=O)O)c1,2.4,4.1,-4.7,2.5,-1.9,8.4,nt
CC(C)c1ccc(NC(=O)COC(=O)C2CCCCC2)cc1,3.8,1.5,45.5*,7.3,-5.0,2.3,28.9
CCC(CC)C(=O)OCC(=O)Nc1cccc([N+](=O)[O-])c1,0.5,-1.0,36.1*,2.5,-3.0,4.8,27.0
CC(NC(=O)COC(=O)/C=C/c1cccc(F)c1)c1ccccc1 (stereo not drawn),nt,8.9,46.2*,6.5,nt,-0.1,33.8*
Cc1cc(C(=O)OCC(=O)Nc2cccc([N+](=O)[O-])c2)c(C)o1,nt,5.3,74.8*,3.9,nt,1.5,78.1*
CCN1CCN(Cc2c(O)ccc3c2O/C(=C\c2ccc(C)cc2)C3=O)CC1,1.7,-0.6,33.1*,4.0,-3.3,1.0,25.1
c1ccc(-c2cc(N3CCOCC3)nc(-c3ccccc3)n2)cc1,1.6,-6.8,-2.0,2.2,-11.4,2.6,nt
COc1ccccc1N(CC(=O)N/N=C(\C)c1cccc(Br)c1)S(C)(=O)=O,0.4,7.0,-6.7,-3.0,-1.9,-1.1,nt
COC(=O)c1cc(C)sc1NC(=O)C1CC(=O)NN1Cc1ccccc1 (stereo not drawn),0.7,-1.1,5.5,5.7,-1.9,0.4,nt
CC(NC(=O)COC(=O)/C=C/c1ccc(Cl)cc1)c1ccccc1 (stereo not drawn),-0.3,9.3,30.6*,2.7,-3.4,6.7,21.5
Fc1cccc(Cl)c1CSc1ccc2nnc(-c3ccccn3)n2n1,1.8,-4.3,-0.8,4.3,10.1,4.7,nt
Cc1cccc(SCc2noc(C(=O)NCC3CCCO3)c2C(=O)O)c1 (stereo not drawn),1.5,-0.4,11.3,5.4,-4.8,9.0,nt
Cc1ccc(NC(=O)CNC(=O)c2ccccc2F)cc1Cl,1.7,-5.0,3.6,0.0,-1.6,4.0,nt
NC(=O)CC(NC(=O)Cc1cccc2ccccc12)c1ccc(NCC2CC2)c([N+](=O)[O-])c1 (stereo not drawn),-0.3,-2.7,-6.9,-1.4,-1.0,7.2,nt
C[N+](C)(CCOc1ccccc1)Cc1ccccc1 (tested in a mixture with another compound),2.1,11.9,2.8,14.7,1.6,6.0,nt
Cc1cc(C(=O)OCC(=O)NCc2ccc(Cl)cc2Cl)c(C)o1,2.0,6.9,36.9*,3.3,-2.2,9.9,29.0
Cc1c(C)n2c(SCC(=O)N3CCCCC3)nnc2[nH]c1=O,-1.2,6.2,-2.3,3.4,-1.6,-1.2,nt
Cc1ccc(/C(O)=C2\C(=O)C(=O)N(C)C2c2ccc([N+](=O)[O-])cc2)cc1 (stereo not drawn),1.1,4.0,-3.8,1.2,0.2,0.1,nt
Cc1ccc(C(=O)OCC(=O)Nc2cc(S(=O)(=O)N3CCOCC3)ccc2C)cc1,0.5,1.3,68.5*,5.2,6.4,3.2,60.6*
CN(C)S(=O)(=O)c1cccc(C(=O)OCC(=O)Nc2ccc3c(c2)OCCO3)c1,1.3,1.8,41.2*,11.2,-0.1,-2.1,39.5*

# From PubChem BioAssay
